We go through 38 compounds from ChEMBL document CHEMBL5308504, “Tm Shift (DSF) assay results for EUbOPEN Chemogenomics Library” (2023).

One may read the ΔTm as the change in melting temperature against a reference sample.

The target in assay [1] is Bromodomain-containing protein 4 (Homo sapiens) (UniProt O60885). The following applies: Compound concentration 20.0 uM, Protein concentration 2.0 uM, Result type QC Liability.
The target in assay [2] is T1, Transcription intermediary factor 1-alpha (Homo sapiens) (UniProt O15164).
T1 sequence (whole entry): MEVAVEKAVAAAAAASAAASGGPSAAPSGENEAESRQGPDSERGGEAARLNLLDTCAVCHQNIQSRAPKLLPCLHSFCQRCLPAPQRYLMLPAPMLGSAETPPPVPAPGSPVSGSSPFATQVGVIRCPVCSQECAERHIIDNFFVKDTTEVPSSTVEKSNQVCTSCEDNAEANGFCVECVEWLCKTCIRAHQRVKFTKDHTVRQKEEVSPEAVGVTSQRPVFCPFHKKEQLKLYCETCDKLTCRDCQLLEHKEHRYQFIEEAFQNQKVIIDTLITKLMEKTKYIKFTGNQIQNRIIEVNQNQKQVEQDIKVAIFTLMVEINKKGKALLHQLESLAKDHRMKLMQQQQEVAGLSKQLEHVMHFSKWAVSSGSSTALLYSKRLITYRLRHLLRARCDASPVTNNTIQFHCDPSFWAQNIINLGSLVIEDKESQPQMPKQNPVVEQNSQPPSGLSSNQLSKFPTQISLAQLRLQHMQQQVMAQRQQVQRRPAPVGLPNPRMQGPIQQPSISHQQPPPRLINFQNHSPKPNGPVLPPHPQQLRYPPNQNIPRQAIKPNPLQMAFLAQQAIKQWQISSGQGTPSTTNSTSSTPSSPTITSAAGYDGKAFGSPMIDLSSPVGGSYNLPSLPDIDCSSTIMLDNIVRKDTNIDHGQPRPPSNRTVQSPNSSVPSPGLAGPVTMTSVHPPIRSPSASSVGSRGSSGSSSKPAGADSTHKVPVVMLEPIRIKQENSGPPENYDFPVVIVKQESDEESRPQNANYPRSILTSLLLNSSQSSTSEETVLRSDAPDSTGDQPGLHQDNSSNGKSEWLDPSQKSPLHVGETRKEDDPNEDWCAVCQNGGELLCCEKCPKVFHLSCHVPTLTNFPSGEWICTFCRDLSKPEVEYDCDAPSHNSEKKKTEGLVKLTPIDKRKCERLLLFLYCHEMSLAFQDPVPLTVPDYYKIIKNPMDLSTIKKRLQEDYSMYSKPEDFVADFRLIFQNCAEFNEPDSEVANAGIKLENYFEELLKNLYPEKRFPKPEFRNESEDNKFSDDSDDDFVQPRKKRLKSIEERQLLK
The settings on record: Compound concentration 20.0 uM, Protein concentration 2.0 uM, Result type QC Liability.

Molecules are shown by their SMILES. Where “and” joins values, the source holds several entries; their conditions need not be identical. Equal values may be shown once.

Turning to `CC(=O)c1c(C)c2cnc(Nc3ccc(N4CCN(CCCCNC(=O)COc5cccc6c5C(=O)N(C5CCC(=O)NC5=O)C6=O)CC4)cn3)nc2n(C2CCCC2)c1=O` (stereo unspecified), the ΔTm in assay [1] is -0.38 °C; in assay [2] it was -3.15 °C.

On to `CC(C)Nc1ncnc2cc(OCc3cccc([S@@](C)(=N)=O)c3)c(Br)cc12`, for which the ΔTm in assay [1] turned out to be 0.34 °C; in assay [2], 0.14 °C.

As to `O=C1Nc2nc(-c3c(O)cccc3OCC3CC3)cc([C@@H]3CCCNC3)c2CO1`, the ΔTm in assay [1] is -0.38 °C; in assay [2], 0.45 °C.

On to `CCOc1cc(CC(=O)N[C@@H](CC(C)C)c2ccccc2N2CCCCC2)ccc1C(=O)O`, for which the ΔTm in assay [1] is -0.4 °C; in assay [2], -1.24 °C.

`O=C(O)c1ccc(CN2C[C@@H]3C[C@H]2CN3Cc2ccc(Oc3ccc(-c4ncco4)cc3)cc2)cc1`: the ΔTm was -2.1 °C in assay [1] and -1.06 °C in assay [2].

With `Cc1c(N2CCNCC2)nc2ccc(Br)cc2c1C(=O)NC[C@H](CCC(=O)O)c1ccccc1Cl`, the ΔTm is -1.62 °C in assay [1] and -1.51 °C in assay [2].

Consider `COCCc1ccc(-c2c(C)nc3c(N4CCOCC4)ccnn23)cn1`, for which the results for the ΔTm in assay [1] and in assay [2] were -1.01 °C and -1.13 °C, respectively.

Regarding `O=C(CCCCCCc1ccccc1)c1ncc(-c2ccccn2)o1`, the figures for the ΔTm in assay [1] and in assay [2] were -1.06 °C and -0.23 °C, respectively.

In the case of `CCCc1c(OCCCOc2ccc(OCC(=O)O)cc2)ccc(C(C)=O)c1O`, the ΔTm in assay [1] was -2.92 °C; in assay [2], -1.6 °C.

`CCOC(=O)c1ccc(CN(Cc2ccc(-c3cccc(S(C)(=O)=O)c3)cc2)S(=O)(=O)c2c(C)cc(C)cc2C)o1`: the ΔTm in assay [1] was -4.78 °C; in assay [2], 0.5 °C.

In the case of `N[C@@H](CC(=O)O)Cn1nnc(-c2ccc(Oc3ncc(Cl)cc3F)cc2)n1`, the values for the ΔTm in assay [1] and in assay [2] were -12.6 °C and -0.53 °C, respectively.

`Cc1cc2nc(N3CCC(C(=O)NC4CCCC4)CC3)n(C(C)C)c2cc1C`: the ΔTm is -0.57 °C in assay [1] and -0.87 °C in assay [2].

As for `O=C(O)c1cc2cc(Cc3cccnc3)ccc2o1`, the ΔTm in assay [1] was -1.5 °C; in assay [2] it was -0.74 °C.

As for `Cc1cccc(-c2nn3c(c2-c2ccnc4ccc(C(N)=O)cc24)CCC3)n1`, the results for the shift in melting temperature (ΔTm) in assay [1] and in assay [2] were -2.31 °C and -2.8 °C, respectively.

On to `O=C(O)CCCCCC[C@@H]1C(=O)NC(=O)N1CCC(O)C1CCCCC1` (stereo partly specified), for which the ΔTm in assay [1] is -1.84 °C; in assay [2], -0.56 °C.

Take `O=C(O)CCCc1cc2cc(Cl)ccc2n1S(=O)(=O)c1ccc2ncsc2c1`: the ΔTm in assay [1] is -3.71 °C; in assay [2], -1.33 °C.

Regarding `CP(C)(=O)c1ccc(CNC(=O)C2CCN(S(=O)(=O)c3cc(Cl)cc(Cl)c3)CC2)cc1`, the ΔTm in assay [1] is -2.43 °C; in assay [2], 0.94 °C.

Regarding `COc1cc(C(=O)O)ncc1C#Cc1ccccc1NS(=O)(=O)c1cccc2c(N(C)C)ccnc12`, the ΔTm in assay [1] was 0.26 °C; in assay [2], -2.33 °C.

Regarding `CN(CCCCCCC1=C(c2cc(F)cc(F)c2)CCCc2cc(O)ccc21)CCCCS(=O)(=O)CCCC(F)(F)F`, the ΔTm in assay [1] worked out at 1.66 °C; in assay [2], 1.21 °C.

As to `CN(C)CCC[C@@]1(c2ccc(F)cc2)OCc2cc(C#N)ccc21`, the ΔTm in assay [1] was -1.59 °C; in assay [2] it was -0.51 °C.

Regarding `NC1(c2ccc(-c3nc4c(O)ccnn4c3-c3ccccc3)cc2)CCC1`, the ΔTm is -0.63 °C in assay [1] and -1.89 °C in assay [2].

In the case of `CSc1ccc(C[C@@H](C)C(=O)O)cc1Nc1nc(N2CC[C@H](N(C)C)C2)cc(C(F)F)c1C#N`, the ΔTm in assay [1] was 0.52 °C; in assay [2] it was 0.57 °C.

Take `CC[C@H](CC(=O)O)n1c(=O)c2ncccc2n(Cc2cn(C)c3cc(C)cc(C)c23)c1=O`: the ΔTm in assay [1] is -1.38 °C and -3.06 °C; in assay [2], 0.26 °C and -1.81 °C.

As for `CCC(F)(F)c1cc(N2CCC(S(C)(=O)=O)CC2)nc2sc(C(N)=O)c(N)c12`, the ΔTm in assay [1] was -3.68 °C and -1.82 °C and -0.22 °C; in assay [2], 0.36 °C and -3.9 °C and -0.99 °C.

As to `C=C1/C(=C\C=C2/CCC[C@]3(C)[C@@H]([C@H](C)CCCC(C)(C)O)CC[C@@H]23)C[C@@H](O)C[C@@H]1O`, the ΔTm was -7.29 °C in assay [1] and -4.59 °C in assay [2].

Consider `CC(C)[C@H](CO)Nc1nc(Nc2ccc(C(=O)O)c(Cl)c2)c2ncn(C(C)C)c2n1`, for which the ΔTm is 0.61 °C in assay [1] and -2.66 °C in assay [2].

On to `COc1cc(C(N)=O)nc(-c2cccc(C#C[C@]3(O)CCN(C)C3=O)c2)c1`, for which the ΔTm in assay [1] was -0.77 °C; in assay [2] it was -0.62 °C.

As for `CC(C)(C)c1cnc(CSc2cnc(NC(=O)C3CCN(CC(=O)NCCOCCOCCOCCNc4cccc5c4C(=O)N(C4CCC(=O)NC4=O)C5=O)CC3)s2)o1` (stereo unspecified), the ΔTm was -1.66 °C in assay [1] and -1.74 °C in assay [2].

In the case of `CNc1oc(-c2cccc3ccccc23)nc1C#N`, the ΔTm is -3.26 °C in assay [1] and -0.7 °C in assay [2].

Turning to `CC1(C)Oc2ncnc(N)c2N=C1c1ccc([C@H]2CC[C@H](CC(=O)O)CC2)cc1`, the ΔTm in assay [1] was -1.69 °C; in assay [2], -0.57 °C.

On to `O=C(Nc1cccc(Nc2nccc(Nc3cccc(C(F)(F)F)c3)n2)c1)C1CC1`, for which the ΔTm in assay [1] is 1.77 °C; in assay [2] it was 1.03 °C.

On to `COc1cc(-c2cn(C)c(=O)c3cnccc23)cc(OC)c1CN(C)C`, for which the ΔTm in assay [1] was -0.83 °C; in assay [2], 0.37 °C.

For `CN(C)C(=O)c1sc2nc(N3CCC(S(C)(=O)=O)CC3)cc(C(F)(F)F)c2c1N`, the ΔTm in assay [1] is -3.42 °C and 1.01 °C; in assay [2] it was 0.17 °C and 0.19 °C.

For `COc1cc2ncnc(Nc3ccc4c(cnn4Cc4ccccc4)c3)c2cc1OC`, the values for the ΔTm in assay [1] and in assay [2] were -0.65 °C and -2.15 °C, respectively.

`Cc1ccccc1Oc1cc(-n2c(=O)cc(C(F)(F)F)[nH]c2=O)c2ccccc2c1Cl`: the ΔTm was -1.47 °C in assay [1] and -0.87 °C in assay [2].

As to `COc1cc2ncnc(N[C@H](C)c3ccccc3)c2cc1OC1CCN(S(C)(=O)=O)CC1`, the figures for the ΔTm in assay [1] and in assay [2] were -3.35 °C and -1.88 °C, respectively.

As to `Cc1nn(-c2nc3ccc(Cl)c(Cl)c3[nH]2)c(O)c1C1OC(=O)c2ccccc21` (stereo unspecified), the ΔTm in assay [1] was -4.43 °C; in assay [2], -1.16 °C.

`CS(=O)(=O)NCC[C@H](NC(=O)c1cncc2c1cnn2-c1ccc(F)cc1)c1ccnc(S(C)(=O)=O)c1`: the ΔTm was -0.38 °C in assay [1] and 0.28 °C in assay [2].
